PubChem BioAssay (NCI)
The panel holds about 83,000 compounds, 20% with a hit somewhere; the sample as a whole holds those more often.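 Cell lines were cultured in 96-well plates, exposed to a single compound concentration, and assessed for percent growth 48 hours later.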 Unmarked numbers belong to inactive results. The source made the active and inactive calls. Rule for the calls: active = growth percent below 10; inactive = the rest.

Key:
Assay in all cases: NCI-60 one-dose screen, 48 h (100 = growth as untreated, 0 = no growth, -100 = all killed)
Details in all cases: 10 µM unless noted
[1] = system: RPMI-8226 leukemia
[2] = system: OVCAR-8 ovarian
[3] = system: OVCAR-5 ovarian
[4] = system: OVCAR-4 ovarian
[5] = system: SK-OV-3 ovarian
[6] = system: IGROV1 ovarian
[7] = system: OVCAR-3 ovarian
[8] = system: HS 578T breast
[9] = system: NCI/ADR-RES ovarian
[10] = system: T-47D breast
[11] = system: BT-549 breast
[12] = system: MDA-MB-435 melanoma
[13] = system: SW-620 colon
[14] = system: MCF7 breast
[15] = system: HCT-116 colon
[16] = system: HCC-2998 colon
[17] = system: KM12 colon

| Compound | growth [1] | growth [2] | growth [3] | growth [4] | growth [5] | growth [6] | growth [7] | growth [8] | growth [9] | growth [10] | growth [11] | growth [12] | growth [13] | growth [14] | growth [15] | growth [16] | growth [17] |
| --- | --- | --- | --- | --- | --- | --- | --- | --- | --- | --- | --- | --- | --- | --- | --- | --- | --- |
| COc1ccc(N=Nc2ccc(O)c(=O)cc2)cc1 | 9.86% (active) | 9.87% (active) | 47.8% | 31.8% | 16.5% | 15.1% | 16.2% | 30.7% | -29% (active) | -0.237% (active) | 22% | 25.1% | 21.7% | 5.65% (active) | 24.7% | 36.2% | 18.2% |
| COc1cccc(-c2nc3sccn3c2-c2ccnc(NCCNS(=O)(=O)c3cccc(Cl)c3)c2)c1 | -4.85% (active) | 21.4% | 89.6% | 34% | 65.6% | 41.8% | 48.2% | 38.6% | 22.7% | 1.84% (active) | 18.3% | 59.7% | 66.5% | 43.2% | 40% | 64.2% | 42.8% |
| C=CCSc1nc2ccccc2cc1/C=N/O | 86.7% | 89.6% | 78.6% | 107% | 68.2% | 74.1% | 92.1% | 72.2% | 97.2% | 67.6% | 85.6% | 95.1% | 87% | 78% | 78.8% | 93.9% | 89.5% |
| O=C1/C(=C/c2ccccc2)CCc2nc3ccccc3c(/C=C/c3ccc(Cl)cc3)c21 | 75.9% | 87.7% | 108% | 80.5% | 81.8% | 72.3% | 90.1% | 104% | 89.4% | 54% | 104% | 95.6% | 103% | 51.8% | 57.7% | 93.5% | 91.4% |
| CC1=C([Se]CC(OC(=O)[C@@H](CO)NC(=O)OC(C)(C)C)C(=O)NC(C)(C)C)C(=O)c2ccccc2C1=O (some centres not stated) | -33.7% (active) | -84.9% (active) | -100% (active) | -100% (active) | -100% (active) | -100% (active) | -100% (active) | -37.1% (active) | -94.7% (active) | -54.1% (active) | -100% (active) | -82.4% (active) | -85.9% (active) | -72.6% (active) | -100% (active) | -89.9% (active) | -77.7% (active) |
| Cc1c(C(=O)NC(Cc2ccccc2)C(O)C(=O)NCc2ccc(F)cc2)[nH]c2ccccc2c1=O (configuration not stated) | 105% | 103% | 91% | 107% | 104% | 103% | 114% | 99% | 107% | 102% | 108% | 101% | 114% | 104% | 104% | 118% | 102% |
| Cc1ccccc1NC(=O)N/C(N)=N/c1nc(-c2cccc([N+](=O)[O-])c2)cs1 | 34.1% | 67.3% | 76.3% | 56.5% | 57.2% | 37.1% | 26.9% | 11.2% | 2.74% (active) | 35.7% | 51% | -19.7% (active) | 31.1% | 22.4% | 20.6% | 39.6% | 31.2% |
| C=C(C)[C@@H]1CC[C@]2(C)[C@H](CC=C3[C@@H]4CC(C)(C)CC[C@]4(C(N)=O)CC[C@]32C)[C@@]1(C)CCC#N | 6.44% (active) | 26.5% | 47% | 20% | 48.1% | 53.1% | 23.5% | 51% | 35% | 10.4% | 17.7% | 17.7% | 22.1% | 6.71% (active) | 9.92% (active) | 44.7% | 20.7% |
| Cc1nn(-c2ccccc2)c(Oc2ccc(Cl)cc2)c1/C=N\N=c1/sc2ccccc2n1C | 77.4% | 89.1% | 106% | 106% | 74.2% | 84.7% | 101% | 78.8% | 98.1% | 66.4% | 84.1% | 97.2% | 77.8% | 85% | 73.2% | 103% | 94.6% |
| CCc1ccccc1-n1c(-c2ccc(Cl)cc2)cc(-c2ccc(Cl)cc2)c(C#N)c1=O | 49.3% | 88.9% | 92.2% | 85.9% | 96.5% | 96.1% | 87.7% | 88.4% | 81.7% | 78.6% | 93.7% | 82.8% | 88.9% | 61.7% | 69.8% | 101% | 82.9% |
| CCCCCCCOc1c(OC)cc(C2CC(=O)Nc3c2c(C)nn3-c2nc3ccccc3[nH]2)cc1OC (configuration not stated) | 8.24% (active) | -19.4% (active) | 9.97% (active) | -11.8% (active) | -51.3% (active) | 2.58% (active) | -67.1% (active) | -19.8% (active) | 13.7% | 11.8% | 6.89% (active) | -27.6% (active) | 3.05% (active) | 6.22% (active) | 4.4% (active) | 79.2% | 1.11% (active) |
| CCOC(=O)c1c(-c2ccc(Cl)cc2)c(C#N)c(=O)n(-c2ccccc2CC)c1N | 69.3% | 87.1% | 92.6% | 98.1% | 102% | 99.8% | 87.8% | 102% | 91.9% | 84.1% | 123% | 106% | 99.9% | 90.7% | 91.3% | 66.4% | 79.1% |
| CC(=O)O[C@]1(C(C)=O)CCC2C3C[C@H](C)C4=CC(=O)CC[C@]4(C)C3CC[C@@]21C (some centres not stated) | 58.9% | 91.7% | 90.6% | 93% | 81.9% | 81.6% | 115% | 130% | 79.6% | 95.3% | 63.6% | 104% | 112% | 90.1% | 83.6% | 106% | 103% |
| CCCCNC(=O)Oc1ccc2c(=O)c3sc4c(=O)c5ccccc5c(=O)c4c3c(=O)c2c1 | -41.9% (active) | -20.4% (active) | -73.6% (active) | -95.4% (active) | -93.9% (active) | -25.6% (active) | -69.5% (active) | 2.8% (active) | -19.3% (active) | -38.5% (active) | -90.2% (active) | -88.9% (active) | -75.6% (active) | -59.2% (active) | -15.6% (active) | -87.1% (active) | -29.9% (active) |
| Cc1ccc(C(=O)CSc2nc(-c3ccc(Br)cc3)c(C#N)c(=O)[nH]2)cc1 | 101% | 88.8% | 105% | 85.9% | 104% | 99.3% | 99.7% | 93% | 97.5% | 93% | 94% | 93.2% | 92.2% | 101% | 95.9% | 101% | 97.4% |
| Cc1cc(=O)[nH]c(N=Nc2c(O)[nH]c3ccccc23)n1 | 105% | 104% | 105% | 118% | 112% | 92.8% | 112% | 122% | 108% | 105% | 99.3% | 114% | 110% | 93.2% | 104% | 107% | 108% |
